ELG1 genotox: genotoxicity induction in ELG1-luciferase HEK293T cells. HEK293T ELG1-luciferase reporter, luminescence, 16 h. Potency, µM (highest dose often 46 µM), without a hit: top-dose activity change, positive = activation, hits mostly activators. 330,000 compounds, 1.3% hits. AID 504466; note: % of control where 0% means no effect; nearly all actives have a fitted effect of over 60% in size
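Cells (2,000/well) expressing the ELG1-luciferase fusion are dosed by pin tool and kept 16 hr at 37 °C, 5% CO2. Signal comes from ONE-Glo luciferase reagent after 30 min at room temperature.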
ELG1 repair inh: ELG1-dependent DNA repair inhibition; HEK293T ELG1-luciferase reporter, luminescence, 16 h; DNA damage induced by 5-fluorouridine; Potency, µM (titrated, usually from 46.1 µM), without a hit: at the highest dose activity change, negative = inhibition, actives largely listed as inhibitors; 330,000 compounds, 2.3% hits; AID 504467; note: % is set by controls: 0 for no effect and ±100 for the full control effect; nearly all actives have a fitted effect of over 55% in size
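HEK293T cells expressing luciferase-tagged ELG1 (2,000/well) received 5-Fluorouridine plus compound or DMSO for 16 hr at 37 °C. Luciferase was read by ONE-Glo luminescence after 30 min at room temperature.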
FLuc modulator: firefly luciferase modulation, counter-screen for miR-21 project; 360,000 compounds, 6.9% hits; Potency, µM (top dose mostly 57.5 µM), for inactives: top-dose activity change, negative = inhibition, actives largely listed as inhibitors; purified FLuc, Km substrates, luminescence inhibition; P08659;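 note: plate controls were vehicle for no effect and reference inhibitor for full effect; nearly all actives have a fitted effect of over 55% in size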
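Purified P. pyralis luciferase, 10 nM final, with Km-level 10 uM D-luciferin and 10 uM ATP in 50 mM Tris acetate pH 7.5, 10 mM Mg acetate, 0.01% Tween-20, 0.05% BSA; 6-point qHTS titration about 60 µM downward; luminescence read.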
SMN2 splice enh: enhancers of SMN2 splice variant expression. 210,000 compounds, 2.8% hits. HEK293 SMN2-luciferase splicing reporter, luminescence, 30-36 h. Potency, µM (highest dose often 46.1 µM), for the others: at the top dose activity change, positive = activation, actives largely listed as activators; note: % of control where 0% means no effect; nearly all actives have a fitted effect of over 55% in size
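qHTS luciferase splicing reporter: luminescence rises when SMN2 exon 7 is included in transfected HEK293 cells. Compound exposure lasted 30-36 h at 37C, with 4.5 mM final sodium butyrate as control, followed by a ONE-Glo read.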
NPC1 promoter act: NPC1 promoter activation; 320,000 compounds, 2.4% hits; Huh7 NPC1 promoter luciferase reporter, 24 h; Potency, µM (series often up to 9.22 µM), for inactives: at the top dose activation, usual class: activators; AID 485313; note: % of control where 0% means no effect; nearly all actives have a fitted effect of over 60% in size
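Cells: Huh7 expressing luciferase under the NPC1 promoter, 1500/well. Seeded 2 h, compound added, incubated 24 h at 37 °C. Luciferase reagent, 10 min ambient, then luminescence.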
Rab9 promoter act: activators of Rab9 promoter. Huh7 Rab9 promoter-luciferase reporter, luminescence, 24 h. Potency, µM (series often up to 9.22 µM), for the others: at the highest dose activation, negative = inhibition, hits mostly activators. 320,000 compounds, 2.8% hits; note: % of control where 0% means no effect; nearly all actives have a fitted effect of over 60% in size
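Rab9 promoter-driven luciferase in stably transfected Huh7 cells; 1500 cells/well rested 2 h, exposed to compound in DMSO for 24 h at 37 °C, 5% CO2. Luminescence read 10 min after adding luciferase reagent at ambient temperature.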
ELG1 FLuc counter: luciferase inhibition in cell-free luciferin readout for ELG1 hits | shares compounds with ELG1 repair inh | cell-free firefly luciferase luminescence counter-screen, ViewLux | Potency, µM (series often up to 46.1 µM), for the others: at the highest dose activity change, negative = inhibition, most hits filed as inhibitors | 350 compounds, 3% hits | AID 624247; note: % is set by controls: 0 for no effect and ±100 for the full control effect
ELG1-Luc inh: human ELG1 repair inhibition, luciferase-tagged ELG1 confirmation; shares compounds with ELG1 repair inh; 670 compounds, 68% hits; Potency, µM (series often up to 46.1 µM), for the others: at the highest dose activity change, negative = inhibition, most hits filed as inhibitors; HEK293T ELG1-luciferase levels, luminescence; cells co-treated with 5-fluorouridine; note: % is set by controls: 0 for no effect and ±100 for the full control effect; nearly all actives have a fitted effect of over 55% in size
Target sequence (Q96QE3 whole entry, looked up): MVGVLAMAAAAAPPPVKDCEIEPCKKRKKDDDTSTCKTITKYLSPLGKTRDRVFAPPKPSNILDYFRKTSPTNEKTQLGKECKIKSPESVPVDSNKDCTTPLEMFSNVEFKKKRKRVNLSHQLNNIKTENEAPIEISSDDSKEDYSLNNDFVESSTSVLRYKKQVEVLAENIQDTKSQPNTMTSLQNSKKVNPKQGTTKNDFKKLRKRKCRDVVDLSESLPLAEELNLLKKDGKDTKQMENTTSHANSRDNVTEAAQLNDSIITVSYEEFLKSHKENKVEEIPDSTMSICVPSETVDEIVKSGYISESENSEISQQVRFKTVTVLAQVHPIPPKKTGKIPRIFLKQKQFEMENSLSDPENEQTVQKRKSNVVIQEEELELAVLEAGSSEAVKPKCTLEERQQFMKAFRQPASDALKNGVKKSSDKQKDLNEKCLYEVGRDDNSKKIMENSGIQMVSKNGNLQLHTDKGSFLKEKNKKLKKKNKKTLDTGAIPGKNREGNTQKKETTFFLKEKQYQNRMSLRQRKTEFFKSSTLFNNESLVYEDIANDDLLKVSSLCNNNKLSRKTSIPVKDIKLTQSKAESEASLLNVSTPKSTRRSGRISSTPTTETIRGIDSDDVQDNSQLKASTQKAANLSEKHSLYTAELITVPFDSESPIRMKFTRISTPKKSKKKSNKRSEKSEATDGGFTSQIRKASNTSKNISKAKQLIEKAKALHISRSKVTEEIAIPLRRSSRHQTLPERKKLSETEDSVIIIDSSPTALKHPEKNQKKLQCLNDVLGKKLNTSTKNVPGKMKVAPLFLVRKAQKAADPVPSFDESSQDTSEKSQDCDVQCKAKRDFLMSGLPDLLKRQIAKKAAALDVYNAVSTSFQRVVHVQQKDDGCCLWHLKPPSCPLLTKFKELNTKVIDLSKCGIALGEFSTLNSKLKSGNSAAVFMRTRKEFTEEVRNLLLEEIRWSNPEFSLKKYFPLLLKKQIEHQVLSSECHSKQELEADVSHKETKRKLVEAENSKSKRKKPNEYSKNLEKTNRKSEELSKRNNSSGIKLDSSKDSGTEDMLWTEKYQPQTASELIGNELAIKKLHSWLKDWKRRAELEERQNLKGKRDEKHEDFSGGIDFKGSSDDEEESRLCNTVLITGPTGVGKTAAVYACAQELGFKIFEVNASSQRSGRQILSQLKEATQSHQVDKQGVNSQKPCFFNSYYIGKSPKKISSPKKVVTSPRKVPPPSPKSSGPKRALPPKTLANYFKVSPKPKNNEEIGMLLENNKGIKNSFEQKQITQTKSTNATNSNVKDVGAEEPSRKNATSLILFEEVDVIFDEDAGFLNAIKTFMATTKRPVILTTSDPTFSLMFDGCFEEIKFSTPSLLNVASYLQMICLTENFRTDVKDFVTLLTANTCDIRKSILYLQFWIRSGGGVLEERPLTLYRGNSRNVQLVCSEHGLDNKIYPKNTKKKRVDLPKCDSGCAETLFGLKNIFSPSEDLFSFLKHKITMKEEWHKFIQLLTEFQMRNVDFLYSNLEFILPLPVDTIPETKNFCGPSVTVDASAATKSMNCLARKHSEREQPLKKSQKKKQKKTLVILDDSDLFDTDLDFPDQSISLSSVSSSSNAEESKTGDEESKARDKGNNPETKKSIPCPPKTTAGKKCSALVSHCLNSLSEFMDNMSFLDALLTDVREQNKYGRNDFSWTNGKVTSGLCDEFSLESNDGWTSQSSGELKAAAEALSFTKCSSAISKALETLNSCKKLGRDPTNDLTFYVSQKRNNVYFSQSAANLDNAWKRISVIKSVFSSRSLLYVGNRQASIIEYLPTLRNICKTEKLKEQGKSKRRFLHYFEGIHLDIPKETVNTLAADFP
ELG1-Luc MMS: MMS-stimulated human ELG1 repair inhibition, confirmed. shares compounds with ELG1 repair inh. HEK293T luciferase-tagged ELG1 level, MMS stimulated. Potency, µM (series often up to 46.1 µM), inactives show at the top dose activity change, negative = inhibition, hits mostly inhibitors. 670 compounds, 53% hits. AID 624249; note: % is set by controls: 0 for no effect and ±100 for the full control effect; nearly all actives have a fitted effect of over 60% in size
ELG1 5-FU: confirmation of ELG1 repair inhibitors: viability with 5FU. shares compounds with ELG1 repair inh. cell viability with 5-FU, ELG1-dependent repair. Potency, µM (doses to about 46.1 µM), inactives show at the highest dose activity change, negative = viability loss, most hits filed as cytotoxic. 670 tested, under 10 active. AID 624250;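 note: ELG1-luc HEK293T cells cotreated with 5-fluorouridine at 10 µM final; viability measured 16 h after compound addition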
ELG1 MMS cell: confirmation of ELG1 repair inhibitors: viability with MMS | Potency, µM (doses to about 46.1 µM), inactives show at the highest dose activity change, negative = viability loss, most hits filed as cytotoxic | Cell viability with MMS, ELG1-dependent DNA repair | shares compounds with ELG1 repair inh | AID 624251 | 670 compounds, 33% hits;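 note: ELG1-luc HEK293T cells co-treated with 10 µM MMS; viability read 16 h after compound addition; % is set by controls: 0 for no effect and ±100 for the full control effect; nearly all actives have a fitted effect of over 60% in size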
Cell viab unstim: unstimulated viability counter-screen for ELG1 repair hits; 900 compounds, 8% hits; shares compounds with ELG1 repair inh; cell viability counter-screen, unstimulated, luminescence; Potency, µM (top dose mostly 45.9 µM), for the others: at the highest dose activity change, negative = loss of viability, most hits filed as cytotoxic;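 note: compound exposure lasted 16 hours before reading; % is set by controls: 0 for no effect and ±100 for the full control effect; nearly all actives have a fitted effect of over 55% in size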
FLuc enzyme: firefly luciferase inhibition counter-screen; shares compounds with ELG1 repair inh; purified firefly luciferase, luminescence counter-screen; Potency, µM (highest dose often 57.5 µM), for the others: at the top dose activity, negative = inhibition, actives largely listed as inhibitors; 350 compounds, 10% hits; AID 624253; note: % is set by controls: 0 for no effect and ±100 for the full control effect
Numbers without * were called inactive; ? = inconclusive; / = no result shown. Compounds with a hit are over-represented: about 9.3% of the library has one in this group of screens. Calls come from the whole dose curve; as a rule, active = well fitted curve in the direction sought with a large enough effect; inconclusive = small, poorly fitted or top-dose-only effect, or another doubt; inactive = no such curve, though single readings can be large; an effect the other way counts as inactive or inconclusive. Potency is the fitted concentration of half-maximal effect.

SMILES	ELG1 genotox	ELG1 repair inh	FLuc modulator	SMN2 splice enh	NPC1 promoter act	Rab9 promoter act	ELG1-Luc inh	ELG1-Luc MMS	ELG1 5-FU	ELG1 MMS cell	Cell viab unstim	others
CN(C)c1ccc(-c2cc3ccccc3c(=O)o2)cc1	?	?	/	/	/	/	/	/	/	/	?	ELG1 FLuc counter=86%;FLuc enzyme=0.18µM*
Cc1ccccc1N1CCN(Cc2cccc(C(=O)O)c2)CC1	1%	-7%	2%	/	1%	-3%	/	/	/	/	/
CCC1=C(OC(=O)N(CC)CC)N2C(=O)OC(=NCCOC)[C@]2(C)[C@H]2C1=CC[C@H]1C(=O)N(C)C(=O)[C@H]12	/	/	/	-6%	/	/	/	/	/	/	/
NC(=O)c1ccc(N2CCN(c3ccc(O)cc3)CC2)c([N+](=O)[O-])c1	-8%	4.1µM*	1%	-10%	4%	-4%	6.3µM*	5%	?	?	-2%
CC(C)CN(C(=O)CCC(=O)OCC(=O)N(C)c1ccccc1)c1c(N)n(CC(C)C)c(=O)[nH]c1=O	3%	0%	0%	/	0%	1%	/	/	/	/	/
Cc1cc(SCC(=O)c2cccs2)n2nc(C)c(-c3ccccc3)c2n1	-2%	?	?	-6%	-1%	1%	/	/	/	/	/
COCCN(C(=O)CCC(=O)Nc1cc(C)on1)C(C(=O)NC1CCCC1)c1ccccc1C (stereo unspecified)	1%	6%	2%	/	-2%	2%	/	/	/	/	/
O=C(O)/C=C/C(=O)Nc1ccc(Cl)c(C(=O)O)c1	3%	?	-8%	/	10%	-1%	/	/	/	/	/
CCOC(=O)Cn1c(=NC(=O)C(C)C)sc2c(C)cc(C)cc21	-6%	3.3µM*	?	/	7%	-1%	14µM*	-3%	8%	?	?
CCCCNC(=O)c1sc2ncnc(N3CCc4ccccc4C3)c2c1C	-4%	?	-3%	1%	3%	-7%	/	/	/	/	/
CCOC(=O)c1cc(-c2ccc([N+](=O)[O-])cc2)nc2c1c(=O)[nH]c(=O)n2Cc1ccccc1	?	26%	-1%	/	2%	0%	/	/	/	/	-19%	ELG1 FLuc counter=61%;FLuc enzyme=-8%
CCC1Oc2ccc(C)cc2N(CC(=O)N2CCN(c3ccccc3OC)CC2)C1=O (stereo unspecified)	/	/	-15%	/	/	/	/	/	/	/	/
O=C(COc1ccccc1)Nc1ccc2nc(SCC(=O)N3CCc4ccccc43)sc2c1	/	/	-11%	/	/	/	/	/	/	/	/
CCOCCOC(=O)COc1ccc2c(=O)c(Oc3ccc(OC)cc3)coc2c1	-4%	1%	-2%	/	-1%	-9%	/	/	/	/	/
CCc1cc(=O)oc2c3c(cc(OCC(=O)NCc4cccnc4)c12)OC(C)(C)CC3	-2%	3.7µM*	?	/	3%	-12%	?	16%	5%	-1%	?
Oc1c(C=C2N=c3ccccc3=N2)sc(=S)n1-c1ccccc1	0%	8%	-8%	-24%	-5%	-3%	/	/	/	/	/
COc1ccc(N(C)C(=O)c2cn(CC(C)C)c(=O)c3cc(OC)c(OC)cc23)c(OC)c1	0%	1.5µM*	1%	/	1%	-2%	1.8µM*	-17%	?	-1%	?	ELG1 FLuc counter=5%;FLuc enzyme=6%
CC(=O)N1N=C(c2ccc(C)cc2)CC1c1ccco1 (stereo unspecified)	?	?	?	21%	22%	?	/	/	/	/	/
COc1ccc(-c2ccc(-c3noc(-c4ccccc4F)n3)c(OC)n2)cc1	0%	7%	-4%	0%	-1%	-1%	/	/	/	/	/
NC(=O)c1sc2nc3c(c(-c4cccs4)c2c1N)CCCCC3	-12%	0.82µM*	-6%	-23%	23%	13%	1.1µM*	4.5µM*	2%	-2%	?	ELG1 FLuc counter=?;FLuc enzyme=-1%
COc1cc2c(C#CCCCO)c(-c3ccsc3)oc(=O)c2cc1OC	5%	4.1µM*	/	/	/	/	6.3µM*	?	-1%	?	?
COc1ccc(-n2c(C)c([N+](=O)[O-])c3ccc(O)c(CN(C)C)c32)cc1	3%	0.92µM*	-6%	-5%	19%	2%	1.4µM*	2.5µM*	-2%	6%	?	ELG1 FLuc counter=?;FLuc enzyme=6%
CC(/C=C/C(=O)NO)=C\[C@@H](C)C(=O)c1ccc(N(C)C)cc1	/	/	/	1.4µM*	/	/	/	/	/	/	14µM*	ELG1 FLuc counter=119%;FLuc enzyme=?
